This is an account of results in PubChem BioAssay.

The structures appear in SMILES notation. The source made the active and inactive calls.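 Rule for the calls: active = visual image review flags a hit and inhibition of aggregation exceeds 20%; inconclusive = visual hit but inhibition at or below 20%; inactive = no hit on visual image review.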

The nature of the assay: inhibitors of mutant huntingtin aggregation, primary screen, imaging, exon1htt(103Q)mCFP cells, high-content imaging (AID 483).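 For nuclei count: percent of the per-plate median nuclei count of sample wells.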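 Note: compound exposure lasted 3 days before fixation.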 The note with it: exon1htt(103Q)mCFP cell line, aggregate imaging, at 2 µM; inhibition of aggregation: stronger effect = higher value; nuclei count: measured here: cell count, toxicity.
Take `COc1ccccc1CCNC(=O)C1CCCO1` (stereo not drawn): the nuclei count turned out to be 118% and the inhibition of aggregation was -27.9% (inactive).
On to `CSc1ccccc1NC(=O)C1CCCO1` (stereo not drawn), for which the nuclei count worked out at 105% and the inhibition of aggregation was 10.2% (inactive).
`Cn1c(=O)cc(OCCCC(=O)N2CCCCC2)c2ccccc21`: the inhibition of aggregation was -21.8% (inactive) and the nuclei count was 96.2%.
Regarding `CCCc1[nH]nc2c1C(c1cn[nH]c1-c1ccc(F)cc1)C(C#N)=C(N)O2` (stereo not drawn), the nuclei count turned out to be 89.8% and the inhibition of aggregation is 11.7% (inactive).
`CN1C(=S)SC(C)(NO)C1(C)C` (stereo not drawn): the nuclei count was found to be 78.4% and the inhibition of aggregation is 7.3% (inactive).
On the same counts, the results for `O=C(NCc1ccc2c(c1)OCO2)C1CCC(CNc2c(N3CCCCC3)c(=O)c2=O)CC1` (stereo not drawn) are 109% and 2.3% (inactive).
Take `CC(C)(CO)NC(=O)CCCOc1ccc(Cl)cc1Cl`: the nuclei count was found to be 97.4% and the inhibition of aggregation is 6.2% (inactive).
On the same counts, the results for `CN(C(=O)C1CCOC1)c1nnc(-c2cccnc2)s1` (stereo not drawn) are 67.6% and 15.3% (inactive).
Take `COc1ccc(OC)c2[nH]c(=O)c(CCNC(=O)CC(C)C)cc12`: the nuclei count came to 91.9% and the inhibition of aggregation is 2% (inactive).
On the same counts, the results for `COc1ccc(S(=O)(=O)N2CCCC2C(=O)Nc2ccc(O)cc2)cc1` (stereo not drawn) are 110% and -21.9% (inactive).
On the same counts, the results for `CCN(CC)Cc1nc2c(c(=O)[nH]1)C1(CCCCC1)Cc1ccccc1-2` are 89.3% and -2.4% (inactive).
On the same counts, the results for `COc1ccc(NC(=O)C2CCCCN2S(=O)(=O)c2ccc(F)cc2)cc1` (stereo not drawn) are 76.6% and 27.3% (inactive).
For `CCOC(=O)c1c(NC(=O)c2cccs2)sc2c1CCN(C(=O)OCC)C2`, the inhibition of aggregation was -6.8% (inactive) and the nuclei count was 99.7%.
On the same counts, the results for `Cc1c(NC(=O)c2ccc(COc3ccc4ccccc4c3)o2)c(=O)n(-c2ccccc2)n1C` are 1.1% (inactive) and 101%.
